Test results as given in the supplement of paper PMC10849652.
Of roughly 7,900 targets only a part is listed; those with a hit were picked by preference. About 0.6% of all pairs of compound and target were hits.

Columns and labels:
Assay in all cases: log2 fold change, soluble protein after heating vs DMSO (PISA); higher = thermal stabilisation; K562 cells, 10 uM, 30 min; active = over 0.2 and 3.5 SD of the protein, either way, in both replicates (recomputed)
[1] = compound: C#Cc1cccc(Nc2ncnc3cc(OCCOC)c(OCCOC)cc23)c1 [erlotinib]
Outline: (§1)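 For each measurement, 10 μM compound was applied for 30 min to K562 cells at 2×10^6 cells/mL. Aliquots were heated for 3 min across 48°C-58°C, pooled, and extracted in PBS with 0.5% NP-40 at 4°C; the supernatant after 21,000xg for 90 min was soluble protein. This was quantified by TMTpro 16plex LC-MS/MS with channel sums equalised, and thermal stability was reported relative to control samples from duplicates, on a log2 fold-change scale.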

[2] = compound: C/C(=N\NC(=O)C1=CC(=CC=C1)S(=O)(=O)N2CCOCC2)/C3=C(C=CC(=C3)Cl)O
Outline: as §1

[3] = compound: C1=CC(=C(C=C1Cl)C2=NC3=NC=CN=C3C(=N2)NC4=CC=NC=C4)F
Outline: as §1

[4] = compound: C1=CC(=CC=C1C2=NC3=C(N2)C=C(C=C3)C(=O)N)OC4=CC=C(C=C4)Cl
Outline: as §1

[5] = compound: C1=CC2=C(C=CC(=C2)/C=C\3/C(=O)NC(=NCC4=CC=CS4)S3)N=C1
Outline: as §1

[6] = compound: C1=CC2=NC=CN=C2C=C1/C=C/3\C(=O)NC(=O)S3
Outline: as §1

[7] = compound: C1=CC=C(C=C1)C2=NC(=C(N2)C3=CC=NC=C3)C4=CC(=C(C=C4)Cl)O
Outline: as §1

[8] = compound: C1=CC=C2C(=C1)C3=NNC4=CC=CC(=C43)C2=O
Outline: as §1

[9] = compound: C1CCN(C1)C(=O)NC2=CC=CC(=C2)NC3=NC=C(C(=N3)NCCC4=CN=CN4)Br
Outline: as §1

[10] = compound: C1CN(CCC1(CC2=CC=C(C=C2)Cl)N)C3=NC=NC4=C3C=CN4
Outline: as §1

Measured: log2 fold change

HRAS (UniProt P01112)
inactive: [1] 0.029 | [2] 0.034 | [3] 0.069 | [4] 0.146 | [5] -0.356 | [6] -0.244 | [7] 0.138 | [8] -0.168 | [9] -0.08 | [10] 0.048

HAX1 (UniProt O00165)
UniProt O00165, sequence (O00165 whole entry, looked up): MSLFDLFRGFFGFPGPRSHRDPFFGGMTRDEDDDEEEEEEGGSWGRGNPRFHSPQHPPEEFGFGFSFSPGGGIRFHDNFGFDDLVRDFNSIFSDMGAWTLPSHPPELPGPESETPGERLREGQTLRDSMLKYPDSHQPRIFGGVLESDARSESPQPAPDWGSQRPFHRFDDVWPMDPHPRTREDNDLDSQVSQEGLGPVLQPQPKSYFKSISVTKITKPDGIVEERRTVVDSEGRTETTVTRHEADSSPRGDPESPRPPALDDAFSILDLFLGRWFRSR
inactive: [1] 0.07 | [2] -0.006 | [3] -0.024 | [4] -0.014 | [5] 0.087 | [6] 0.008 | [7] 0.06 | [8] 0.156 | [9] 0.027 | [10] -0.078

GLRX3 (UniProt O76003)
inactive: [1] -0.031 | [2] 0.024 | [3] 0.052 | [4] -0.037 | [5] 0.011 | [6] 0.006 | [7] 0.031 | [8] -0.001 | [9] 0.003 | [10] -0.015

GATA1 (UniProt P15976)
inactive: [1] 0.05 | [2] 0.024 | [3] -0.021 | [4] -0.015 | [5] 0.032 | [6] 0.028 | [7] -0.021 | [8] -0.083 | [9] 0.031 | [10] -0.004

GPD1 (UniProt P21695)
UniProt P21695, sequence (P21695 whole entry, looked up): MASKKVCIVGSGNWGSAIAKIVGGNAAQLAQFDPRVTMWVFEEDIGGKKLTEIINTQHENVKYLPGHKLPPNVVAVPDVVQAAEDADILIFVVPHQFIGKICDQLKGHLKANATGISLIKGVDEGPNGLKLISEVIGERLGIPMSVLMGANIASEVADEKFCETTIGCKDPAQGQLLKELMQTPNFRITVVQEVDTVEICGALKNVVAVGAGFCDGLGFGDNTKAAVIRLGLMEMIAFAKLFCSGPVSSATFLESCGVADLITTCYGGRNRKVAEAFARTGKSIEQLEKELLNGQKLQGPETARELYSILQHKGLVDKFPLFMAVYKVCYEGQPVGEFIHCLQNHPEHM
inactive: [1] 0.55 | [2] -0.084 | [3] -0.075 | [4] -0.305 | [5] 0.129 | [6] -0.149 | [7] -0.003 | [8] -0.047 | [9] -0.043 | [10] 0.032

GHDC (UniProt Q8N2G8)
inactive: [1] 0.062 | [2] 0.046 | [3] -0.002 | [4] 0.013 | [5] 0.011 | [6] 0.003 | [7] -0.021 | [8] -0.008 | [9] -0.009 | [10] 0.06

GID4 (UniProt Q8IVV7)
inactive: [1] -0.033 | [2] 0.017 | [3] 0.005 | [4] 0.028 | [5] -0.046 | [6] 0.003 | [7] -0.072 | [8] -0.018 | [9] 0.042 | [10] -0.005

GALNT2 (UniProt Q10471)
inactive: [1] -0.052 | [2] 0.043 | [3] 0.021 | [4] 0 | [5] 0.009 | [6] 0.022 | [7] 0.028 | [8] 0.046 | [9] 0.009 | [10] 0.042

FECH isoform 2 (UniProt P22830)
inactive: [1] 0.191 | [2] -0.179 | [3] 0.349 | [4] 0.206 | [5] 0.162 | [6] 0.048 | [7] 0.429 | [8] 0.135 | [9] 0.172 | [10] 0.046

GDE1 (UniProt Q9NZC3)
UniProt Q9NZC3, sequence (Q9NZC3 whole entry, looked up): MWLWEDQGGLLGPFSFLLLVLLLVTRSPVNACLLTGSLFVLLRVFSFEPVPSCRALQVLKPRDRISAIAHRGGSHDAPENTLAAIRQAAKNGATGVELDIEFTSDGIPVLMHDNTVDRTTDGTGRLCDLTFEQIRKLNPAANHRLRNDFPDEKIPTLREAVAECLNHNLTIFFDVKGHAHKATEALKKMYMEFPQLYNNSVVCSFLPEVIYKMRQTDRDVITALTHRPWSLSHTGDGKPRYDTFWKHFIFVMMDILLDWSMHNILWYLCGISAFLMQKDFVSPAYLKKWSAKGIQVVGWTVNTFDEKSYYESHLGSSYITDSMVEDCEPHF
inactive: [1] 0.014 | [2] 0.065 | [3] 0.055 | [4] 0.019 | [5] -0.047 | [6] 0.05 | [7] -0.029 | [8] -0.023 | [9] 0.003 | [10] 0.13

GGA2 (UniProt Q9UJY4)
inactive: [1] 0.036 | [2] -0.041 | [3] -0.151 | [4] 0.003 | [5] 0.063 | [6] 0.033 | [7] -0.053 | [8] -0.013 | [9] 0.025 | [10] -0.016

GNL1 (UniProt P36915)
inactive: [1] 0.044 | [2] 0.046 | [3] 0.048 | [4] -0.028 | [5] 0.037 | [6] -0.004 | [7] 0.074 | [8] 0 | [9] 0.035 | [10] -0.055

HNRNPH1 (UniProt P31943)
UniProt P31943, sequence (P31943 whole entry, looked up): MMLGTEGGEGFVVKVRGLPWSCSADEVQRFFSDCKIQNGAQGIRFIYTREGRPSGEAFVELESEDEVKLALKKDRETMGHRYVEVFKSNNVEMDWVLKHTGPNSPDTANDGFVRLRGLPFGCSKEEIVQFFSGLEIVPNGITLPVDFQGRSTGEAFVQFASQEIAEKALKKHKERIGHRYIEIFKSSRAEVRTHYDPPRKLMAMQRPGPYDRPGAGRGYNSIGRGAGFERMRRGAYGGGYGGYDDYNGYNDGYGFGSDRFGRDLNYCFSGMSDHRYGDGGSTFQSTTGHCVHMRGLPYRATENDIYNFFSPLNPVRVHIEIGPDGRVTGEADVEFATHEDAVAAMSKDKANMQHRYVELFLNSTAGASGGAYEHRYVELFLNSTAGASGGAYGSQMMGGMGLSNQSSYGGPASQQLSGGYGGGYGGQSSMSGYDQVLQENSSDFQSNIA
inactive: [1] 0.043 | [2] 0.102 | [3] -0.04 | [4] 0.004 | [5] -0.035 | [6] -0.012 | [7] -0.016 | [8] 0.007 | [9] -0.1 | [10] -0.023

GABARAPL2 (UniProt P60520)
UniProt P60520, sequence (P60520 whole entry, looked up): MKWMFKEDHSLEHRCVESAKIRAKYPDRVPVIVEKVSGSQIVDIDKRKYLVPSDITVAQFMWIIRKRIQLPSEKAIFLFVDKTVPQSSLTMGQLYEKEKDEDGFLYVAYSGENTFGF
inactive: [1] 0.065 | [2] 0.013 | [3] 0.021 | [4] -0.02 | [5] 0.072 | [6] 0.016 | [7] 0.077 | [8] 0.008 | [9] -0.027 | [10] -0.021

HDAC2 (UniProt Q92769)
UniProt Q92769, sequence (Q92769 whole entry, looked up): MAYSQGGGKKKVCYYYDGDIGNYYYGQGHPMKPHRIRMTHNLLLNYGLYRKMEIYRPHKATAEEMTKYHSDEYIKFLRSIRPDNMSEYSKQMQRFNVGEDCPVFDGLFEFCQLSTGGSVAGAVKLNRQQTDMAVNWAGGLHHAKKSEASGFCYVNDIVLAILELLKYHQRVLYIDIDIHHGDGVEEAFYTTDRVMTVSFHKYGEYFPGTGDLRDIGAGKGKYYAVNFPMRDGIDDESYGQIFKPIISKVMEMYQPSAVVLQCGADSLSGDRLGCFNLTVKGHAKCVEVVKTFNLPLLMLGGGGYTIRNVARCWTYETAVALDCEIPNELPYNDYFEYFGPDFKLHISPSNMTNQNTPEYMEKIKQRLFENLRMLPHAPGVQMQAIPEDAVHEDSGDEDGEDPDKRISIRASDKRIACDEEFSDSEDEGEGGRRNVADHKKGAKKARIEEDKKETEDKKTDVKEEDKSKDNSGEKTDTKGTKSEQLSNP
active: [1] 0.757
inactive: [2] 0.013 | [3] -0.02 | [4] -0.012 | [5] 0.006 | [6] 0.002 | [7] -0.011 | [8] -0.011 | [9] -0.025 | [10] 0.023

GUK1 isoform 2 (UniProt Q16774)
inactive: [1] 0.009 | [2] 0.289 | [3] 0.092 | [4] 0 | [5] 0.004 | [6] 0 | [7] -0.02 | [8] 0.021 | [9] -0.03 | [10] 0.066

HP1BP3 (UniProt Q5SSJ5)
inactive: [1] 0.071 | [2] -0.035 | [3] -0.04 | [4] 0.028 | [5] 0.069 | [6] 0.064 | [7] -0.013 | [8] -0.044 | [9] 0.027 | [10] -0.155

HHEX (UniProt Q03014)
inactive: [1] -0.043 | [2] -0.206 | [3] 0.069 | [4] 0.044 | [5] 0.008 | [6] -0.022 | [7] -0.044 | [8] 0.037 | [9] -0.004 | [10] 0.022

FDPS (UniProt P14324)
UniProt P14324, sequence (P14324 whole entry, looked up): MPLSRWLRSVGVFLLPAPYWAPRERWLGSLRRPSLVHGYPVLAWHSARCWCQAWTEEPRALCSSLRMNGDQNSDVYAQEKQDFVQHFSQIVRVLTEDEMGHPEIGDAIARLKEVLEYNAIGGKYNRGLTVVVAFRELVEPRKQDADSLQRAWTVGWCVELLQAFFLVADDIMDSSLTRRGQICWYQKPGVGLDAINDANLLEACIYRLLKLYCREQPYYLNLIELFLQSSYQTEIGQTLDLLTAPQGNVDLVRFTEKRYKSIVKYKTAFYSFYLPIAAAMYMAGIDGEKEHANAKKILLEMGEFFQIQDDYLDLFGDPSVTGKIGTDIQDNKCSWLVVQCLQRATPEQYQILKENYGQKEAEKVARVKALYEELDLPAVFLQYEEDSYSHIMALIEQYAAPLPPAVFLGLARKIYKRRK
inactive: [1] 0.18 | [2] 0.174 | [3] -0.022 | [4] 0.067 | [5] 0.3 | [6] -0.026 | [7] 0.06 | [8] 0.186 | [9] 0.006 | [10] -0.309

GEMIN6 (UniProt Q8WXD5)
UniProt Q8WXD5, sequence (Q8WXD5 whole entry, looked up): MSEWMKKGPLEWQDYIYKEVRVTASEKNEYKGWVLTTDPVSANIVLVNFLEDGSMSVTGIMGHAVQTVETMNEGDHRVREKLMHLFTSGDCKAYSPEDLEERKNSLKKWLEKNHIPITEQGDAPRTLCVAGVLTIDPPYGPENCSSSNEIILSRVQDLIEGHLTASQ
inactive: [1] -0.002 | [2] 0.02 | [3] -0.042 | [4] 0.027 | [5] -0.022 | [6] 0.065 | [7] 0.125 | [8] -0.012 | [9] -0.002 | [10] -0.045

IDH3A (UniProt P50213)
inactive: [1] 0.021 | [2] 0.034 | [3] 0.1 | [4] 0.023 | [5] 0.021 | [6] 0.017 | [7] -0.03 | [8] 0.024 | [9] -0.009 | [10] 0.028

IFNGR1 (UniProt P15260)
inactive: [1] 0.256 | [2] 0.003 | [3] 0.156 | [4] -0.208 | [5] -0.033 | [6] -0.033 | [7] -0.066 | [8] -0.035 | [9] 0.048 | [10] 0.247

FBL (UniProt P22087)
UniProt P22087, sequence (P22087 whole entry, looked up): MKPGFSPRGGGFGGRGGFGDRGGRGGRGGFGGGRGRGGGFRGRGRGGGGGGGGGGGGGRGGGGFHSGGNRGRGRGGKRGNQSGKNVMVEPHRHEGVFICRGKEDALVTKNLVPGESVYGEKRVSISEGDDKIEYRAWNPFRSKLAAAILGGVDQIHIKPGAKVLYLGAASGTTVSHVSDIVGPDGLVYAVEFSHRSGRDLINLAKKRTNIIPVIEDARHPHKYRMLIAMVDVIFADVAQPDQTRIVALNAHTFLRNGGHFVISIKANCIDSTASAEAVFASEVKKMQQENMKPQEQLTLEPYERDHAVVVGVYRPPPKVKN
inactive: [1] 0.06 | [2] -0.153 | [4] 0.013 | [5] -0.102 | [6] 0.13 | [7] -0.099 | [8] -0.091 | [9] 0.054 | [10] -0.117
active: [3] -0.566

HMGB3 (UniProt O15347)
inactive: [1] -0.037 | [2] -0.002 | [3] 0.047 | [4] 0.011 | [6] -0.042 | [7] 0.095 | [8] -0.006 | [9] -0.025 | [10] 0.023
active: [5] -0.267

HEXB (UniProt P07686)
UniProt P07686, sequence (P07686 whole entry, looked up): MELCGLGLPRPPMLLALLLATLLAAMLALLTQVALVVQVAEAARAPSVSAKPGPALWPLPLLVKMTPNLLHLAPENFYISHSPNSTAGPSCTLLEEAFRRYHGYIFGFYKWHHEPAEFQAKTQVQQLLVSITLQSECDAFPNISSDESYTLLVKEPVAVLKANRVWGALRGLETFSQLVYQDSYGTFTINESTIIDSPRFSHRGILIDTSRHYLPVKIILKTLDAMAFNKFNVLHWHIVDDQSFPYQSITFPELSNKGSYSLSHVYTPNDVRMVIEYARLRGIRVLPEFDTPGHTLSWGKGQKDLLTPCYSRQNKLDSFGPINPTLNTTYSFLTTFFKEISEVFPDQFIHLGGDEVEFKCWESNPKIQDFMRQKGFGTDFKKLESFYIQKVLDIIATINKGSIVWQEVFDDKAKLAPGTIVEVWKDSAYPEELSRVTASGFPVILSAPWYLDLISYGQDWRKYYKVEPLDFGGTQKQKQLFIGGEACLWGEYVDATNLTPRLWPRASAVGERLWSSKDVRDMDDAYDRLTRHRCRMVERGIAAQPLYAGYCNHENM
inactive: [1] -0.004 | [2] 0.002 | [3] 0.01 | [4] 0.003 | [5] -0.002 | [6] 0.017 | [7] 0.017 | [8] -0.01 | [9] 0.008 | [10] 0.026

HMGCR isoform 3 (UniProt P04035)
UniProt P04035, sequence (P04035 whole entry, looked up): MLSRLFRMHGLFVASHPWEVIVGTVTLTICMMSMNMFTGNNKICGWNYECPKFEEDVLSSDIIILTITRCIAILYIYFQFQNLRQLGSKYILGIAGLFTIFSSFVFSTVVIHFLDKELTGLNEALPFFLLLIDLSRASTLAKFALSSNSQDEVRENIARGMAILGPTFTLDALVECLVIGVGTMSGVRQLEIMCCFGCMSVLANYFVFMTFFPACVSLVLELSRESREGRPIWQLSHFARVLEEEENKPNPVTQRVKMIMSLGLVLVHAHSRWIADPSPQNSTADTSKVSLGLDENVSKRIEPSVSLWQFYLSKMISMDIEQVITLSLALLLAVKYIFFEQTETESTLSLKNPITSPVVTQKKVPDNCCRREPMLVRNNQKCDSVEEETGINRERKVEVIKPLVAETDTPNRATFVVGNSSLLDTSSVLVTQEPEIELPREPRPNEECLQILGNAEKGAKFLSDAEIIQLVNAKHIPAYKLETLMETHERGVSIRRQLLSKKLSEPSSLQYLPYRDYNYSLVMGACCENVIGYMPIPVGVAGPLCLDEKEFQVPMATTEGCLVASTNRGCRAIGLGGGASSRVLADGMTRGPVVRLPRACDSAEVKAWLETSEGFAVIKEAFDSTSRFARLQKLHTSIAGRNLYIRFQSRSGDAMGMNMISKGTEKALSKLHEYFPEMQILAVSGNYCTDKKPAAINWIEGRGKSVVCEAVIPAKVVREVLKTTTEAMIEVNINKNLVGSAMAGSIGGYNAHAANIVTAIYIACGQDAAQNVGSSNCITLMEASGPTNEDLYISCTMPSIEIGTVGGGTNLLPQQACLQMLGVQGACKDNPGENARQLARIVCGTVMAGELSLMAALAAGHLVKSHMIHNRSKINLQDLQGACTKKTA
inactive: [1] -0.089 | [2] 0.025 | [3] -0.001 | [4] 0.032 | [5] -0.038 | [6] 0.101 | [7] -0.033 | [8] -0.137 | [9] -0.081 | [10] 0

GTF2E2 (UniProt P29084)
UniProt P29084, sequence (P29084 whole entry, looked up): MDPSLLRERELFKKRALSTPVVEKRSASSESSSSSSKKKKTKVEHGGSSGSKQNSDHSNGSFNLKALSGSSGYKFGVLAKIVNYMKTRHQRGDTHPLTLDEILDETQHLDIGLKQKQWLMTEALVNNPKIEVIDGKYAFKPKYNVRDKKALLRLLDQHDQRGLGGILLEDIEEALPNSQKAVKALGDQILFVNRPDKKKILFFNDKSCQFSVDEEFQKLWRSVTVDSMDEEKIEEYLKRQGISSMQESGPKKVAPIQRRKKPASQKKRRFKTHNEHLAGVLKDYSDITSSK
inactive: [1] 0.028 | [2] 0.137 | [3] 0.048 | [4] -0.001 | [5] 0.09 | [6] 0.003 | [7] -0.002 | [8] 0.03 | [9] -0.03 | [10] -0.13

GLUL (UniProt P15104)
inactive: [1] -0.058 | [2] 0.016 | [3] 0.027 | [4] 0.022 | [5] -0.006 | [6] -0.003 | [7] -0.007 | [8] -0.045 | [9] -0.037 | [10] 0.017

HMG20A (UniProt Q9NP66)
inactive: [1] -0.005 | [2] 0.125 | [3] -0.09 | [4] 0.017 | [5] -0.281 | [6] -0.009 | [8] 0.001 | [9] -0.013 | [10] 0.006
active: [7] 0.429

HBZ (UniProt P02008)
UniProt P02008, sequence (P02008 whole entry, looked up): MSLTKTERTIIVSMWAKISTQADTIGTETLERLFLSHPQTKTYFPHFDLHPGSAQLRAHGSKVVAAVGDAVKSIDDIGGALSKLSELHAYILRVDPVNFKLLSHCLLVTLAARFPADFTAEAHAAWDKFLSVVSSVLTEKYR
inactive: [1] -0.013 | [2] 0.077 | [3] 0.252 | [4] 0.042 | [5] 0.143 | [6] 0.006 | [7] 0.118 | [8] 0.017 | [9] -0.034 | [10] 0.043
